UGM FP inh: M. tuberculosis UGM enzyme inhibitors, primary screen, biochemical, fluorescence polarization, single point; purified UGM, fluorescence polarization probe displacement; inhibition, % at 10 µM; 0.06% of 320,000 active; in the data active means inhibition above about 10%, passing the limit was not always enough
Rv3671c inh: Rv3671c serine protease inhibitors, primary screen, biochemical, fluorescence polarization, M. tuberculosis H37Rv. P9WHR9. AID 2606, 2010. inhibition, % at 5.96 µM. 0.048% of 320,000 active; in the data active means inhibition above about 38%;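 further: extracellular domain of Rv3671c used as enzyme; 0% = enzyme with DMSO and 100% = no enzyme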
Target sequence (P9WHR9 whole entry, looked up, the tested form may be a part): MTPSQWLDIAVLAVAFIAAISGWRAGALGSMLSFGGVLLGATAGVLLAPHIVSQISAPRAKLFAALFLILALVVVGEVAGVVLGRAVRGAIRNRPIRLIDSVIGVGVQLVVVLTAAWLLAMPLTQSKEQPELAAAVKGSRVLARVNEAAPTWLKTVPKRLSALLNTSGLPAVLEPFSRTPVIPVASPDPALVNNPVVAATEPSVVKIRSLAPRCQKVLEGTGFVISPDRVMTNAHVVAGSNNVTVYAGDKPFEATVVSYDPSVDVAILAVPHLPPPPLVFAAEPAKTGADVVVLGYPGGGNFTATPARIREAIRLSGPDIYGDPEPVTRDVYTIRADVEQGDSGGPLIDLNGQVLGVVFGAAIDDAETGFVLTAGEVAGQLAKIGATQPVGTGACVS
GDH-TPI counter-1: GDH-TPI coupling enzyme inhibitors, primary screen, artefact control for M. tuberculosis FBA inhibitor project, biochemical, absorbance, full deck; GDH-TPI coupled enzyme counterscreen, NADH absorbance; inhibition, % at 4.8 µM; 1.2% of 360,000 active; AID 588335, 2011; in the data active means inhibition above about 30%;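 further: 0% = DMSO wells and 100% = wells lacking the enzyme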
Mtb FBA inh: Mtb FBA enzyme inhibitors, primary screen, biochemical, fluorescence, strain H37Rv; inhibition, % at 1 µM; Fructose-bisphosphate aldolase (Mycobacterium tuberculosis (strain ATCC 25618 / H37Rv)), …; 2.3% of 360,000 active; purified M. tuberculosis FBA, fluorescence read-out;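 further: 0% = vehicle and 100% = reference inhibitor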
Mtb FBA confirm: M. tuberculosis aldolase blockers, biochemical, fluorescence, strain H37Rv, confirmation; shares compounds with Mtb FBA inh; 78% of 5,600 active; purified M. tuberculosis FBA, fluorescence read-out; inhibition, % at 1 µM;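 further: 0% = vehicle wells and 100% = reference inhibitor wells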
GDH-TPI counter-2: GDH-TPI coupling enzyme inhibitors, artefact control for M. tuberculosis FBA inhibitor project, biochemical, fluorescence, high throughput. inhibition, % at 1 µM. shares compounds with Mtb FBA inh. GDH-TPI coupled enzyme counterscreen. AID 652141, 2013. 81% of 5,600 active; in the data active means inhibition above about 10%
GDH-TPI dose: GDH-TPI coupling enzyme inhibitors, dose response, artefact control for M. tuberculosis FBA inhibitor project, biochemical, fluorescence, IC50; shares compounds with Mtb FBA inh; GDH-TPI coupled enzyme assay, artifact counterscreen; IC50, µM; 79% of 170 active; AID 652145, 2013; call rule not given here
The depositor's hits bear a star; . = no result given; + = active, no number. In the library only some 3.5% were active in any assay of this set; here they are far more common. Unless noted, no stated cut-off is given here; in the data, active means inhibition above about 27%; inactive means the rest.

SMILES	UGM FP inh	Rv3671c inh	GDH-TPI counter-1	Mtb FBA inh	Mtb FBA confirm	GDH-TPI counter-2	others
O=C(CSc1n[nH]c(-c2ccc(S(=O)(=O)N3CCCCC3)cc2)n1)Nc1nccs1	0	-50	18	61*	65*	47*
COc1ccc(-n2cc(CN[C@H]3CCCCNC3=O)c(-c3cccc(F)c3)n2)cc1	-4	2	6	57*	-4	-1
COc1cc(/C=C(\C#N)C(=O)N2CCOCC2)cc(Br)c1O	-2	1	12	-13	.	.
Cc1ccc(C(=O)CC(=O)c2ccccc2)cc1	0	2	17	2	.	.
Cc1cc(NC(=O)CSCC(=O)OCc2nnc(-c3ccc(F)cc3)o2)no1	0	-5	5	0	.	.
O=C(/C=C/c1cn(-c2ccccc2)nc1-c1cccs1)NCCN1CCOCC1	-1	-8	26	46*	143*	87*
CCOC(=O)c1[nH]c2cc3c(cc2c1NC(=O)CN1CCc2ccccc2C1)OCO3	-1	-7	23	81*	12	6	GDH-TPI dose=1.3*
Nc1c(C(=O)Nc2nc3ccccc3s2)sc2nc(-c3cccs3)ccc12	1	0	35*	52*	123*	114*
CN1C(=O)c2ccccc2N(C)C1c1cccs1 (configuration not stated)	1	-1	15	36*	200*	136*
CC1(c2nnc(-c3cccc(Cl)c3)o2)CC(c2ccccc2F)=NO1 (configuration not stated)	-1	6	21	6	.	.
Cc1c(CC(=O)O)c(=O)oc2cc(OCc3ccc(Br)cc3)ccc12	-2	-2	17	86*	139*	122*
C=CCOC(=O)COc1ccc2c3c(c(=O)oc2c1)CCCC3	.	.	15	40*	62*	41*
Cc1ccc(-c2cc(C(=O)NCC(c3ccccc3)N(C)C)c3ccccc3n2)o1 (configuration not stated)	5	-10	18	71*	54*	46*
Cc1ccc(CN2C(=O)c3ccccc3NC2c2ccccn2)cc1 (configuration not stated)	4	-4	-5	31*	63*	51*
COc1ccc(S(=O)(=O)Oc2ccccc2C(=S)N2CCOCC2)cc1	6	9	0	2	.	.
Cc1cccc(NC(=O)N2CCN(Cc3ccccc3)CC2)c1	3	4	-5	0	.	.
Cc1ccc(C(C)C)c(OCCNCCc2ccccc2)c1	0	3	15	5	.	.
O=C(O)Cn1nnc(-c2ccc(OCc3ccccc3)cc2)n1	1	6	-8	2	.	.
Cc1ccc(OCC(=O)NNC(=O)c2ccco2)c(C)c1	0	2	8	-1	.	.
CCOc1ccc(NC(=O)CN(C)C(=O)c2cc(-c3ccc(OC)cc3)nc3ccccc23)cc1OCC	.	8	9	28*	51*	39*
COc1ccc(CN2C(=O)Cc3c2nc(N)c2c(N)nc(N4CCOCC4)c(C#N)c32)cc1	-2	-13	6	41*	+	+
O=C(CSc1nnc(CNC(=O)c2c(F)cccc2F)o1)NCC1CCCO1 (configuration not stated)	4	-2	-7	0	.	.
CC(C)Cc1nc(N2CCN(C(=O)C(C)C)CC2)c(C#N)c2c1CCC2	-3	-2	7	33*	59*	41*
CCN(CC)CCNC(=O)Cn1c(-c2ccccn2)nc2ccccc21	0	6	1	37*	145*	121*
Cc1nc2c(-c3ccc(F)cc3)c(C)[nH]n2c(=O)c1Cl	1	2	24	42*	27	21*
SMILES	UGM FP inh	Rv3671c inh	GDH-TPI counter-1	Mtb FBA inh	Mtb FBA confirm	GDH-TPI counter-2	others
O=C(Oc1ccc2ccc(=O)oc2c1)C1CCCCC1	-2	1	8	108*	+	+
CCCCn1nc(C(=O)NCc2ccccc2CN2CCCC2)c2ccccc2c1=O	2	-8	-4	1	.	.
CSCCC(C)N1CCC(Oc2ccc(C(=O)NCc3ccccn3)cc2)CC1 (configuration not stated)	.	.	9	-1	.	.
O=C1CC(C(=O)Nc2ccc(O)c(C(=O)O)c2)C(c2ccccc2)O1 (configuration not stated)	-1	2	8	59*	143*	165*
CCOC(=O)c1c(NC(C)=O)sc(/C(C)=N/Nc2ccc(C(=O)O)cc2)c1C	-1	-3	10	1	.	.
O=C1CCCN1CC(O)CS(=O)(=O)Cc1ccccc1Cl (configuration not stated)	0	-8	-3	3	.	.
CCc1cccc(NC(=O)c2cccc3c2C(=O)N(C2CCCCC2)C3)c1	-1	-6	-11	-1	.	.
NS(=O)(=O)c1ccccc1NC(=S)Nc1ccccc1S(N)(=O)=O	1	-6	-12	62*	+	167*
COc1cccc(/C=N/n2c(N)c(S(=O)(=O)c3cccs3)c3nc4ccccc4nc32)c1OC	-1	-1	10	1	.	.
COc1ccc(-c2cc3c(=O)n(CC(=O)NCCN4CCCC4)nc(C)n3n2)cc1	-1	0	-8	32*	63*	54*
C=CCNC(=O)c1c(N)n(CCN2CCOCC2)c2nc3ccccc3nc12	2	0	19	51*	38*	27*
N#C/C(=C/c1ccc(F)cc1)c1nnc(NC(=O)c2ccccc2)s1	5	-14	5	5	.	.
Cc1ccc(CNC(=O)CN(C(=O)C2(C)CC(=O)N=C3C=CC=CN32)c2cccc(C)c2C)cc1 (configuration not stated)	-1	-14	1	111*	93*	86*
CCCCc1cc(=O)oc2cc(OCC(=O)N[C@@H](Cc3ccccc3)C(=O)O)ccc12	0	2	19	19	.	.
N#Cc1nc(-c2ccc(F)cc2)oc1NCCCn1ccnc1	0	1	.	.	.	.
O=c1oc2ccc(Cl)cc2cc1-c1ccccc1	1	1	-3	1	.	.
Oc1ccc(Cl)cc1CNc1cnc2ccccc2c1	0	6	30	34*	+	170*
CC1NC(=O)c2cccnc2-n2c1nc1ccccc1c2=O (configuration not stated)	.	.	7	3	.	.
CCOC(=O)c1ccc(Nc2cc(C)nc3ncnn23)cc1	-1	1	21	0	.	.
Cc1cccnc1NC(=O)Nc1cccc2ccccc12	0	-6	-2	56*	90*	73*
Nc1ccc2nc(-c3ccc(Cl)cc3)[nH]c2c1	-1	7	19	87*	168*	127*
CCCC(=O)Nc1ccc2c(c1)c1ccccc1n2CC	1	6	9	3	.	.

Source: PubChem
